Screening data from PubChem.
GPR151 ag: activators of human GPR151. Q8TDV0. PathHunter beta-arrestin GPR151 cells, luminescence. activation, % at 11.2 µM. 1% of 650,000 active. AID 1508602; in the data active means activation above about 4.9%;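 further: 0% = median of compound wells and 100% = cells with positive control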
FBW7 activator: human FBW7 E3 ligase activation, primary screen; AID 1259310; normalized activity (activation), % at 26.1 µM; AlphaScreen FBW7–phospho-cyclin E peptide binding, activator screen; 0.13% of 650,000 active; in the data active means normalized activity above about 1.9%;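 further: purified mutant Fbw7 with reduced substrate affinity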
MITF primary: human MITF inhibition, primary screen. inhibition, % at 2.6 µM. AID 1259374. AlphaScreen MITF homodimerization, bead proximity signal. O75030. 0.91% of 650,000 active; in the data active means inhibition above about 50%;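 further: 0% = vehicle wells with protein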
Target sequence (O75030 whole entry, looked up): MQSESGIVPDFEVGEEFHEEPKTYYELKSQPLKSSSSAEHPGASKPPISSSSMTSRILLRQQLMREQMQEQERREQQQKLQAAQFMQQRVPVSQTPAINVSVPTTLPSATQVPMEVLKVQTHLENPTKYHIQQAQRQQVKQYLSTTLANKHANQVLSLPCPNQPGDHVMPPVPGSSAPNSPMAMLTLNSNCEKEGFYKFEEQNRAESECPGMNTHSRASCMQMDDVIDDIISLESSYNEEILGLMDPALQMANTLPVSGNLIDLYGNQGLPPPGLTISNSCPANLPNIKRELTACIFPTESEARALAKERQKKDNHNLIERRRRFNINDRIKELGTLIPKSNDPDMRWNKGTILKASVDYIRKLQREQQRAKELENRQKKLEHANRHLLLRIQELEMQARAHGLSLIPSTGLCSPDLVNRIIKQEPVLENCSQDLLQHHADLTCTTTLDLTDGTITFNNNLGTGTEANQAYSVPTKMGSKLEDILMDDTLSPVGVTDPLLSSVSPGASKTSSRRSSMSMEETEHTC
TEAD-YAP block: TEAD-YAP interaction inhibition; HEK-TIYL cells, TEAD-Gal4/YAP UAS-luciferase luminescence; inhibition, % at 9.12 µM; AID 1259422; 1.4% of 640,000 active; in the data active means inhibition above about 32%;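 further: 0% = median of test compound wells and 100% = reference inhibitor wells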
MITF inh conf: human MITF inhibition, confirmation; shares compounds with MITF primary; AlphaScreen MITF homodimerization, biotin/His-MITF beads; inhibition, % at 2.6 µM; 16% of 4,700 active; AID 1259372;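 active means inhibition above a cutoff derived from the DMSO control wells, cut at about 28% in these data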;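 further: 0% = MITF dimer wells with DMSO only; inhibitors lower the bead chemiluminescence by keeping MITF from dimerizing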
AlphaScreen DR: counter-screen: compounds optically interfering with AlphaScreen | shares compounds with MITF primary | AID 1259373 | 6% of 480 active | AlphaScreen optical interference counterscreen, cell-free | IC50, µM; call rule not given here
AlphaScreen intf2: counter-screen: compounds optically interfering with AlphaScreen; AID 1259376; shares compounds with MITF primary; 7.6% of 4,700 active; LysRS AlphaScreen counterscreen, signal interference, triplicate; inhibition, % at 2.6 µM;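 active means inhibition above a cutoff derived from the DMSO control wells, cut at about 30% in these data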
Active calls of the source: *; . = no result given. Shown are actives, neighbours in structure and some others; about 3.5% of the full set was active somewhere.

SMILES | GPR151 ag | FBW7 activator | MITF primary | TEAD-YAP block | MITF inh conf | AlphaScreen intf2 | others
COc1ccc(COCC(O)CNCCOCCO)cc1OC (stereo not given) | 0.0 | 0.2 | 4.7 | -4.0 | . | .
Cc1ccc(C(=O)/C=C/c2ccc(Br)o2)o1 | -0.7 | -0.6 | 67.1* | -8.4 | 20.7 | -1.2
COc1ccc2c(=O)c(-c3ccc4c(c3)OCCO4)coc2c1 | -0.7 | 0.1 | 8.3 | -66.7 | . | .
COc1ccc(CN2CCN(Cc3cccc(OC)c3OC)CC2)cc1 | -0.8 | -0.2 | 75.3* | -5.9 | 9.0 | 11.6
NCCNCCNCCN | 0.1 | -0.2 | 90.9* | 3.2 | 70.2* | 100.4*
CC(C)c1ccc2[nH]c(O)c(N=NC(N)=O)c2c1 | -0.4 | -0.1 | 4.9 | -2.2 | . | .
Cc1c(Cl)cccc1Nc1nncc(=O)[nH]1 | -0.9 | 0.0 | -5.4 | 2.1 | . | .
Cc1ccc(NC(=O)CSc2nnc(NC(=O)c3ccccc3[N+](=O)[O-])s2)cc1 | -3.9 | 0.0 | -16.6 | -31.8 | . | .
Oc1c(C2CCCCC2)cccc1C1CCCCC1 | 2.0 | -0.1 | 59.6* | 4.2 | -0.2 | 10.8
CCOC(=O)C1=C(C)N=c2s/c(=C\c3c(C)[nH]c4ccccc34)c(=O)n2C1c1ccc(SC)cc1 (stereo not given) | -0.8 | -0.1 | 0.1 | -6.5 | . | .
COc1ccccc1OCC#CCn1ccnc1 | -1.2 | -0.2 | 63.3* | 0.8 | 9.7 | 18.8
CCCS(=O)(=O)N1CCN(C(C)CC)CC1 (stereo not given) | 2.3 | -0.1 | 51.8* | -2.5 | -2.6 | 12.7
CN(CC(=O)Nc1c2c(nc3ccccc13)CCC2)Cc1ccccc1 | 1.9 | -0.2 | 71.0* | -4.6 | 11.3 | 9.5
Cc1cc(=O)n(C)c(=O)n1CCCCCCNCc1ccccc1 | 0.0 | -0.2 | 76.7* | 3.6 | -8.3 | -5.9
CN1CCN(C(=O)C2CCCN(S(=O)(=O)N3CCCCC3)C2)CC1 (stereo not given) | -0.6 | -0.1 | 64.6* | -6.5 | -1.5 | -0.1
c1ccc(-c2nnc3ccc(SCc4cccnc4)nn23)cc1 | 0.4 | -0.2 | -1.1 | 5.4 | . | .
CCCCOc1ccccc1/C=C1\C(=O)N(c2ccccc2)N=C1C | 2.5 | -0.9 | 24.3 | -2.2 | . | .
COc1cc(C)ccc1OCCOCCN1CC(C)OC(C)C1 (stereo not given) | 1.1 | -0.2 | 56.5* | 4.1 | 3.9 | 16.4
O=C(NCc1ccccc1)N1CCN2C(=O)[C@H]3CCCN3C(=O)[C@H]2C1 | -0.7 | -0.2 | 76.3* | 11.2 | 68.5* | -10.7 | AlphaScreen DR=>6.48
O=C(CN1CCN(Cc2ccccc2)CC1)Nc1c2c(nc3c1CCC3)CCCC2 | 0.6 | 0.0 | 67.2* | 5.1 | -5.7 | -5.9
CCOC(=O)N1CCN(Cc2ccc3c(c2)CN(C(=O)C2CNC(=O)C2)CCO3)CC1 (stereo not given) | 1.7 | 0.1 | 60.6* | 1.4 | 16.6 | 14.4
O=[N+]([O-])c1ccccc1S(=O)(=O)N1CCN(Cc2ccccc2C(F)(F)F)CC1 | -1.3 | 0.0 | 60.5* | 6.0 | 8.5 | 12.5
CCOc1ccc(C(=O)N2CCCC2C(=O)O)cc1 (stereo not given) | -0.4 | 0.4 | -0.1 | 1.0 | . | .
O=C(NN1C(=O)CSC1=S)c1ccccc1 | 0.5 | 0.0 | -7.6 | 0.9 | . | .
Cc1ccc(C(C)(C)C)c(OCCCn2ccnc2)c1 | -0.8 | -0.2 | 22.4 | -13.7 | . | .
SMILES | GPR151 ag | FBW7 activator | MITF primary | TEAD-YAP block | MITF inh conf | AlphaScreen intf2 | others
CCN1CCN(CC(=O)N/N=C/c2ccc(C(C)C)cc2)CC1 | 0.7 | 0.0 | 51.8* | -3.7 | 2.3 | 7.4
COc1ccc(-c2nc(Nc3ccccc3)c3ncn(-c4ccsc4)c3n2)cn1 | -2.4 | 0.3 | 16.2 | 0.3 | . | .
Cc1cc(NC(=O)c2cccs2)ccc1Br | -1.2 | 0.1 | 4.0 | -53.1 | . | .
COc1ccc(CN(C)CCN(C)C)cc1C | -1.2 | 0.0 | 58.4* | 0.2 | 3.3 | 16.1
CC(C)[C@H](NS(=O)(=O)c1cccc(C(F)(F)F)c1)C(=O)NCc1ccccc1 | 1.1 | 0.2 | 9.7 | 11.6 | . | .
O=C(c1ccco1)N1CCN(Cc2ccc3c(c2)OCO3)CC1 | -1.4 | 0.2 | 62.1* | -2.8 | 3.1 | -4.5
COc1ccc(NC(=O)/C=C/c2ccc([N+](=O)[O-])cc2)c(OC)c1 | 0.8 | 0.2 | -9.8 | 2.2 | . | .
CC(Sc1nnc(-c2ccc([N+](=O)[O-])cc2)o1)C(N)=O (stereo not given) | -0.2 | -0.4 | 68.7* | 4.0 | 5.3 | 20.5
Cc1cccc(-c2noc(CNC(=O)c3ccccc3Cl)n2)c1 | 0.2 | 0.1 | -4.7 | 17.2 | . | .
CNC(=O)c1ncccc1Nc1cc(Nc2ccc(C(=O)N(C)C)cc2OC)ncc1C(F)(F)F | 0.0 | -0.1 | -4.0 | -12.9 | . | .
COc1ccc(C2=NN(CC(=O)NC(C)c3ccccc3)C(=O)CC2)cc1 (stereo not given) | 3.2 | 0.0 | -4.9 | 13.3 | . | .
CC(=O)c1oc2ccc3c(C)cc(=O)oc3c2c1C | -0.5 | -0.1 | 3.3 | 2.0 | . | .
COc1cc(OC)c(OC)cc1CN1CCN(Cc2cc(OC)c(O)c(OC)c2)CC1 | -0.6 | -0.3 | 60.1* | -2.6 | 1.6 | 8.6
COc1cc(OC)c(OC)cc1CN1CCN(Cc2cc(OC)c(OC)cc2OC)CC1 | -0.2 | -0.1 | 70.6* | -0.2 | -4.5 | 10.4
CCC(C)NCCCCOc1ccc(C)cc1[N+](=O)[O-] (stereo not given) | 2.3 | -0.4 | 70.3* | -6.4 | 3.5 | 14.1
CN1CCC(N(C)CC(=O)Nc2ccc3c(c2)OC(F)(F)O3)CC1 | 1.3 | -0.3 | 57.5* | 9.1 | -6.9 | 0.3
O=C(Nc1ccc(Br)cc1)Nc1cccc(Cl)c1 | 0.0 | 0.9 | 57.4* | -29.9 | 0.6 | 5.8
O=C1CC(c2cccc(Cl)c2)Cc2nc(N3CCOCC3)ncc21 (stereo not given) | 0.2 | 0.1 | -4.0 | 0.0 | . | .
COC(=O)CC1=NN(c2nc3ccccc3[nH]2)C(=O)C1 | 2.7 | -1.1 | 78.9* | 3.0 | 69.6* | 96.9*
COc1ccccc1N1CCN(CCCOc2ccc(F)cc2)CC1 | 1.2 | 0.2 | 59.9* | 9.2 | 7.4 | 11.7
CCOc1ccc2nc(N=C(NC(=O)CC)NC(=O)CC)nc(C)c2c1 | -0.9 | -0.1 | 110.0* | -35.4 | 3.2 | 6.3
C=CCc1cc(C)ccc1OCCNC(C)C | -0.1 | 0.0 | 87.6* | 10.3 | -19.4 | -3.0
CS(=O)(=O)N1CCN(Cc2ccccc2[N+](=O)[O-])CC1 | 0.9 | 0.6 | 10.7 | 13.1 | . | .
CCC(C)c1ccccc1OCCCN1CCOCC1 (stereo not given) | 0.8 | -0.2 | 61.4* | 10.0 | -7.6 | 10.7
